Reference: PubChem BioAssay (NCATS)
Values joined by “and” are separate entries in the source; they are usually repeats but may differ in a detail not shown here. Equal values may be shown once. Inconclusive results are not listed. Active and inactive are the calls of the source. Unless noted, calls come from the whole dose curve; as a rule, active = well fitted curve in the direction sought with a large enough effect; inconclusive = small, poorly fitted or top-dose-only effect, or another doubt; inactive = no such curve, though single readings can be large; an effect the other way counts as inactive or inconclusive.

Assays:
[1] = Cell Viability - HepG2 (AID 433; calls by dose curve;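 note: potency is the fitted concentration of half-maximal effect; potency for ATP loss meaning cytotoxicity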); settings: qHTS
Summary of the method: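 Cytotoxicity is scored as loss of intracellular ATP in HepG2 cells exposed to compounds for 40 h. Concentration-response curves, normalized to DMSO and 100 uM tamoxifen, give AC50 values.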

[2] = Cellular Toxicity (caspase-3) Jurkat (AID 655); settings: Jurkat caspase-3 activation, luminescence; caspase-3 activation: at 92.2 µM (top of the series), DMSO = 0%, tamoxifen = 100%;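 note: cells exposed to compound for 16 h at 37 °C before reading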
Summary of the method: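 Caspase 3/7 activation is scored as increased luminescence in Jurkat cells cultured with compound for 16 hours in complete medium. AC50 values come from Hill fits of qHTS concentration-response data normalized to DMSO and 100 uM tamoxifen controls.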

[3] = MultiTox-Fluor Cytotoxicity Assay - LYMP1-002 - Live Cells (AID 955); settings: LYMP1-002 lymphoblastoid live-cell protease fluorescence viability; series mostly up to 46.1 µM; note: % is set by controls: 0 for no effect and ±100 for the full control effect
Summary of the method: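 After 16 h compound exposure at 37 C, live LYMP1-002 lymphoblastoid cells (2500/well) were quantified by cleavage of cell-permeant GF-AFC substrate, read at 405/510 nm after 60 min. Concentration-response fitted with Hill equation for AC50.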

[4] = Cell Viability - LYMP2-004 (AID 966); settings: LYMP2-004 lymphoblastoid cell viability, qHTS; series mostly up to 92.2 µM;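 note: plate controls were DMSO only for no effect and tetraoctylammonium bromide control for full effect; nearly all actives have a fitted effect of over 65% in size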
Summary of the method: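 AC50 values come from Hill modelling of concentration-dependent loss of intracellular ATP, measured by CellTiter-Glo luminescence. Human LYMP2-004 lymphoblastoid cells (2500/well) were exposed to compound for 24 h at 37 C.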

[5] = Cell Viability - LYMP2-011 (AID 969); settings: LYMP2-011 lymphoblastoid cells viability; series mostly up to 92.2 µM;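 note: 0% = DMSO only and full inhibition = 92 µM tetraoctylammonium bromide; nearly all actives have a fitted effect of over 60% in size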
Summary of the method: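 Cytotoxicity qHTS with ATP content as read-out: lymphoblastoid cells (2500/well) exposed to compound for 24 h at 37 C, then luciferase luminescence measured. Concentration-response data fitted with the standard Hill equation to give AC50.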

[6] = Cell Viability - LYMP2-023 (AID 975); settings: LYMP2-023 lymphoblastoid cell viability; series mostly up to 92.2 µM;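 note: cellular ATP measured by luciferase luminescence as viability proxy; plate controls were DMSO only for no effect and 92 µM tetraoctylammonium bromide control for full effect; nearly all actives have a fitted effect of over 55% in size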
Summary of the method: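 Intracellular ATP, read by CellTiter-Glo luminescence, reports viability after 24 hr compound exposure at 37 C. 2500 lymphoblastoid cells/well (LYMP2-023) seeded 5 hr beforehand; Hill fits give AC50; positive control tetraoctylammonium bromide.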

[7] = Cell Viability - LYMP2-025 (AID 976); settings: LYMP2-025 lymphoblastoid cell viability; series mostly up to 92.2 µM;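 note: plate controls were DMSO only for no effect and tetraoctylammonium bromide control for full effect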
Summary of the method: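 Cytotoxicity read as loss of intracellular ATP (luciferase luminescence) after 24 h compound treatment at 37 C. Uses LYMP2-025 lymphoblastoid cells in 1536-well format; Hill-equation modelling gives AC50; tetraoctylammonium bromide as positive control.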

[8] = Cell Viability - LYMP2-002 (AID 977); settings: LYMP2-002 lymphoblastoid cell viability, qHTS; series mostly up to 92.2 µM;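 note: plate controls were DMSO only for no effect and 92 µM tetraoctylammonium bromide for full effect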
Summary of the method: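 In this qHTS viability screen, 2500 human lymphoblastoid cells per well receive compound for 24 hr at 37 C, and luciferase-based ATP luminescence gives the viability signal. Tetraoctylammonium bromide serves as positive control.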

[9] = Cell Viability - LYMP2-012 (AID 982); settings: LYMP2-012 lymphoblastoid cell viability qHTS; series mostly up to 92.2 µM;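 note: cellular ATP by luciferase luminescence where a drop means cytotoxicity; cells exposed to compound for one day before reading; 0% = DMSO only and full loss = 92 µM tetraoctylammonium bromide; nearly all actives have a fitted effect of over 55% in size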
[10] = Cell Viability - LYMP2-020 (AID 986); settings: series mostly up to 92.2 µM;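 note: plate controls were DMSO only for no effect and tetraoctylammonium bromide at 92 µM for full effect; nearly all actives have a fitted effect of over 55% in size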
Summary of the method: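 Cytotoxicity in qHTS format: luminescent ATP readout from CellTiter-Glo after 24 h compound exposure at 37 C in complete medium. LYMP2-020 lymphoblastoid cells were seeded at 2500/well; concentration-response data fitted to the Hill equation for AC50.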

[11] = Cell Viability - LYMP2-022 (AID 987); settings: LYMP2-022 lymphoblastoid cell viability; series mostly up to 92.2 µM;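 note: 0% = DMSO alone and full effect = tetraoctylammonium bromide at 92 µM; nearly all actives have a fitted effect of over 55% in size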
Summary of the method: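 Cytotoxicity read as decreased cellular ATP (CellTiter-Glo luminescence, 30 min room temperature) after 24 hours compound exposure of 2500 lymphoblastoid LYMP2-022 cells/well at 37 C. Concentration-response data fitted with standard Hill equation for AC50.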

[12] = molecular target: Vitamin D3 receptor (Homo sapiens) (UniProt P11473); test: qHTS assay for small molecule agonists of vitamin D receptor signaling (AID 588543; calls by dose curve;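 note: 0% = DMSO basal and 100% = reference agonist control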); settings: HEK293T VDR-UAS-bla, beta-lactamase ratio, 16 h; series mostly up to 76.8 µM
Summary of the method: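 qHTS in agonist mode: compound titrations stimulate a VDR-driven β-lactamase reporter in HEK293T cells over 16 h at 37 °C. Response normalized to 50 nM 1α,25-dihydroxyvitamin D3 = 100%, DMSO = 0%; Hill fitting gives EC50 and maximal response.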

[13] = molecular target: Retinoic acid receptor RXR-alpha (Homo sapiens) (UniProt P19793); test: qHTS assay for small molecule antagonists of retinoid X receptor alpha signaling (AID 588546; active = well fitted inhibition curve with a large enough effect in the signal ratio, with a control signal flat, not every such curve was filed as active; the % refers to the signal ratio;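 note: cells stimulated with 9-cis-retinoic acid as agonist; % is set by controls: 0 for no effect and ±100 for the full control effect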); settings: HEK293T RXRa-UAS-bla, beta-lactamase ratio, antagonist mode
Summary of the method: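 Beta-lactamase reporter inhibition, read as CCF4 fluorescence ratio (ex 405, em 460/530 nm) after 2 h at RT. HEK293T UAS-bla cells, 2500/well, were stimulated with 9-cis-RA at 500 or 100 nM final alongside test compound for 18 h at 37 C.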

[14] = molecular target: Voltage-gated inwardly rectifying potassium channel KCNH2 (Homo sapiens) (UniProt Q12809); test: qHTS Assay for Small Molecule Inhibitors of the Human hERG Channel Activity (AID 588834); settings: U2OS BacMam hERG, FluxOR thallium flux fluorescence; series mostly up to 92.2 µM;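 note: U2OS cells transduced with hERG by BacMam; top concentration of the series differs between compounds; % is set by controls: 0 for no effect and ±100 for the full control effect; lower thallium flux fluorescence means stronger hERG block; nearly all actives have a fitted effect of over 50% in size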
Summary of the method: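 Cells were infected with hERG-BacMam virus for 4 hrs at room temperature, grown overnight, then seeded at 2000/well. After dye loading and roughly 10 min compound treatment, thallium influx was triggered and fluorescence recorded.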

[15] = qHTS assay for small molecule activators of the p53 signaling pathway (AID 651743; active = well fitted activation curve with a large enough effect in the signal ratio, not every such curve was filed as active; the % refers to the signal ratio; note: % of control where 0% means no effect); settings: HCT-116 p53RE-bla, beta-lactamase FRET ratio, 16 h; activation: stronger effect = higher value
Summary of the method: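 Agonist-mode quantitative HTS in HCT-116 cells carrying a p53-response-element beta-lactamase reporter; 16 h compound treatment at 37 C, then FRET substrate loading for 2 h at room temperature and fluorescence read.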

[16] = qHTS assay for cell viability of HEK293 cells (AID 743288); settings: ATP luminescence (CellTiter-Glo), 18 h, stronger effect = lower value; note: % is set by controls: 0 for no effect and ±100 for the full control effect; nearly all actives have a fitted effect of over 50% in size
Summary of the method: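 Quantitative high-throughput screen: compounds were pinned onto parental HEK293 cells (2,000 per well) after a minimum 5 h settling at 37 C, incubated 18 h at 37 C, and intracellular ATP measured by luciferase luminescence.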

[17] = Cell Viability - N2a (AID 540); settings: N2a mouse neuroblastoma cell viability; activity change, negative = cytotoxicity: at 92.2 µM (top of the series);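 note: plate controls were DMSO alone for no effect and tamoxifen control for full effect; nearly all actives have a fitted effect of over 45% in size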
Summary of the method: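 CellTiter-Glo ATP luminescence, read 20 min after reagent at room temperature, reported viability following 40 h compound treatment at 37 °C. N2a mouse neuroblastoma cells seeded 1500/well; Hill equation gave AC50.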

[18] = Cellular Toxicity (caspase-3) BJ (AID 658); settings: BJ fibroblasts, luminescence, normalized: DMSO 0%, staurosporine 100%; series mostly up to 91.7 µM;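 note: 0% = DMSO basal and 100% = 10 µM staurosporine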
Summary of the method: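 Plated BJ cells (1000/well) rested 5 hr, received compound for 16 hr at 37 °C, then Caspase-Glo 3/7 reagent for 1 hr at room temperature before luminescence reading.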

[19] = Cell Viability - LYMP2-014 (AID 983); settings: LYMP2-014 lymphoblastoid cells, viability qHTS; series mostly up to 92.2 µM;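 note: plate controls were DMSO only for no effect and 92 µM tetraoctylammonium bromide for full effect; nearly all actives have a fitted effect of over 50% in size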
Summary of the method: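 Intracellular ATP loss, read by luciferase luminescence, measures acute cytotoxicity after 24 h compound exposure of lymphoblastoid LYMP2-014 cells (2500/well, 37 C). Concentration-response data fitted to the Hill equation for AC50.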

[20] = Cell Viability - LYMP2-016 (AID 984); settings: LYMP2-016 lymphoblastoid cell viability, qHTS; series mostly up to 92.2 µM
Summary of the method: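 Acute toxicity in a Coriell human lymphoblastoid line is scored as loss of intracellular ATP over 24 h of treatment in complete medium. CellTiter-Glo signal is fitted across concentrations with the Hill equation to give AC50.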

Sequence of Voltage-gated inwardly rectifying potassium channel KCNH2 (Homo sapiens) (Q12809 whole entry, looked up): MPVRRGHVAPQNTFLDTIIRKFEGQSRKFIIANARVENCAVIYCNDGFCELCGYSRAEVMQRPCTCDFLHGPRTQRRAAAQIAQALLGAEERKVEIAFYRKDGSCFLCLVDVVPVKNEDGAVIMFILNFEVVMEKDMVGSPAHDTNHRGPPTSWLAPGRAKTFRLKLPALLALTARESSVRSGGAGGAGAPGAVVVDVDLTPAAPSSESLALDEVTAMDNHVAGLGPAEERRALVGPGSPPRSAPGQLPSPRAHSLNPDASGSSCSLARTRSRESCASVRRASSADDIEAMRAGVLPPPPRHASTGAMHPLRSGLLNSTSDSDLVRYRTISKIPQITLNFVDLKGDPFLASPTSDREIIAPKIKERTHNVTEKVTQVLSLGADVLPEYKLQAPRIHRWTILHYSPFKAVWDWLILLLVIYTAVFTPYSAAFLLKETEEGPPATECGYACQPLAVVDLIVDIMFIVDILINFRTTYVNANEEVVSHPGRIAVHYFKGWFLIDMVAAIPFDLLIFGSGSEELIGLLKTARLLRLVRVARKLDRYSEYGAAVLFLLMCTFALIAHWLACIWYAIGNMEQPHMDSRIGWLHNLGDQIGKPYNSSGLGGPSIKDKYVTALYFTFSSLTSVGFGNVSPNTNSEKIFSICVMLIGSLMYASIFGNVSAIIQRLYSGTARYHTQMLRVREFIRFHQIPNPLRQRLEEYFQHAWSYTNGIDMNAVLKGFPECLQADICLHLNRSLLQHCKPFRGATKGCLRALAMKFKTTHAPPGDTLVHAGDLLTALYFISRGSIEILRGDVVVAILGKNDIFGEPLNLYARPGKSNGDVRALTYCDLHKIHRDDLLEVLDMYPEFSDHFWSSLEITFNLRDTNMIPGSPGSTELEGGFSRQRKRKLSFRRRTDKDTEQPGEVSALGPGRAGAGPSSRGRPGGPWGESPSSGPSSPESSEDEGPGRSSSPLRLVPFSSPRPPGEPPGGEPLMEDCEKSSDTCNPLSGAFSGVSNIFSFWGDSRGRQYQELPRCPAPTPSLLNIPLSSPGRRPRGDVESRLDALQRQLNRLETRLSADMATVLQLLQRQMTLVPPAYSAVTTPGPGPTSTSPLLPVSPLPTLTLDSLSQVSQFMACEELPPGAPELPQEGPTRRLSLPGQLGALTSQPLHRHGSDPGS
Sequence of Retinoic acid receptor RXR-alpha (Homo sapiens) (P19793 whole entry, looked up): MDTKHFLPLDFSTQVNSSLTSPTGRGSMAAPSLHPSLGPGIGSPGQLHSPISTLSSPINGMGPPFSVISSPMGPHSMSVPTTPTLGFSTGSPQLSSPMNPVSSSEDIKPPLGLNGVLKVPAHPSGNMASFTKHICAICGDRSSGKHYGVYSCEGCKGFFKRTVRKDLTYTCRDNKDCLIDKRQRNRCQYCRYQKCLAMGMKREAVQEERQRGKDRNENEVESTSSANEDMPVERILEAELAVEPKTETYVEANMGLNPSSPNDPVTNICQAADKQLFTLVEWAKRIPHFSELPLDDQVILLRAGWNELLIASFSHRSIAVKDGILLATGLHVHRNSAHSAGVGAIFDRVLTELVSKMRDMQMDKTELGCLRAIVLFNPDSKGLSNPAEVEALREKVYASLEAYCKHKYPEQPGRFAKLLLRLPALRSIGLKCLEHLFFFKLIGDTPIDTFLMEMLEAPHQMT
Sequence of Vitamin D3 receptor (Homo sapiens) (P11473 whole entry, looked up): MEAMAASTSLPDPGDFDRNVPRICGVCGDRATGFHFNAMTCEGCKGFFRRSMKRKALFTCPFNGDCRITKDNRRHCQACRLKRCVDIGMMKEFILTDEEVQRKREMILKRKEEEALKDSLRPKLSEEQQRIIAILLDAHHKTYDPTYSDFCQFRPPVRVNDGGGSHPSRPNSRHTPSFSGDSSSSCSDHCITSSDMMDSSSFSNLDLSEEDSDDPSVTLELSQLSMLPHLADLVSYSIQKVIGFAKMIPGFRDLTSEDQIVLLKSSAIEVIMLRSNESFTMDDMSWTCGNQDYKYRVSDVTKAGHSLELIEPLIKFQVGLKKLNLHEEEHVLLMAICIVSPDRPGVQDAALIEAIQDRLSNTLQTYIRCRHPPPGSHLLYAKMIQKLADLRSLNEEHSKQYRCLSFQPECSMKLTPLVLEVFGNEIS

ClCc1ccccn1
inactive: Potency [1] > 92 µM | caspase-3 activation [2] 1.38% | outcome [3] | Potency [4] | Potency [5] | Potency [6] | Potency [7] | Potency [8] | Potency [9] | Potency [10] | Potency [11] | outcome [12] | max response [13] -12.8% and -17% | Potency [14] | activation [15] -0.689% and -0.994% | max response [16] 1.66% and -12.2%

C=CC=O
inactive: Potency [1] > 92 µM | Potency [17] | caspase-3 activation [2] 13.2% | outcome [18] | outcome [3] | Potency [6] | Potency [7] | Potency [8] | Potency [9] | Potency [11] | outcome [12] | Potency [14] | activation [15] -0.485%

O=[N+]([O-])c1ccc(Cl)cc1
inactive: Potency [1] > 92 µM | Potency [17] | caspase-3 activation [2] 1.25% | outcome [18] | outcome [3] | Potency [4] | Potency [5] | Potency [6] | Potency [7] | Potency [8] | Potency [9] | Potency [19] | Potency [20] | Potency [10] | Potency [11] | outcome [12] | max response [13] 5.21% and -2.59% | Potency [14] | activation [15] 0.333% and 2.39%

Nc1c(Cl)cc([N+](=O)[O-])cc1Cl
inactive: Potency [1] > 92 µM | caspase-3 activation [2] 3.21% | outcome [3] | Potency [4] | Potency [5] | Potency [6] | Potency [7] | Potency [9] | Potency [19] | Potency [20] | Potency [10] | Potency [11] | outcome [12] | max response [13] 5.54% and -6.63% | Potency [14] | max response [16] 7.25% and -11.8%

NC1CCC(CC2CCC(N)CC2)CC1 (stereo not given)
inactive: Potency [1] > 92 µM | Potency [17] | caspase-3 activation [2] 0.418% | outcome [18] | outcome [3] | Potency [4] | Potency [6] | Potency [7] | Potency [8] | Potency [9] | Potency [19] | Potency [10] | Potency [11] | max response [13] -0.208% and 1.62% | Potency [14] | activation [15] -3.72% and -4.21% | max response [16] 7.87% and 2.31%

CC(C)CC(C)N (stereo not given)
inactive: Potency [1] > 92 µM | Potency [17] | caspase-3 activation [2] 1.95% | outcome [3] | Potency [4] | Potency [6] | Potency [7] | Potency [8] | Potency [9] | Potency [20] | Potency [10] | Potency [11] | max response [13] 1.28% | Potency [14] | activation [15] -1.88% | max response [16] 1.65%

C=CCCl
inactive: Potency [1] > 92 µM | caspase-3 activation [2] 0.433% | outcome [3] | Potency [4] | Potency [5] | Potency [7] | Potency [8] | Potency [19] | Potency [20] | Potency [11] | outcome [12] | Potency [14] | activation [15] -1.58% | max response [16] 2.61%

ClC(Cl)c1ccccc1
inactive: Potency [1] > 92 µM | Potency [17] | caspase-3 activation [2] 2.34% | outcome [18] | outcome [3] | Potency [4] | Potency [5] | Potency [6] | Potency [7] | Potency [9] | Potency [19] | Potency [20] | Potency [10] | Potency [11] | outcome [12] | Potency [14] | max response [16] -9.22%

O=C(O)CBr
inactive: Potency [1] > 92 µM | Potency [17] | caspase-3 activation [2] 2.79% | outcome [18] | outcome [3] | Potency [4] | Potency [5] | Potency [6] | Potency [8] | Potency [9] | Potency [19] | Potency [20] | Potency [10] | Potency [11] | outcome [12] | max response [13] -0.759% | activation [15] -0.316% | max response [16] 6.1%

N#CCc1ccccc1
inactive: Potency [1] > 92 µM | caspase-3 activation [2] -0.89% | outcome [18] | outcome [3] | Potency [5] | Potency [6] | Potency [7] | Potency [8] | Potency [9] | Potency [20] | Potency [11] | max response [13] 20.3% | Potency [14] | activation [15] -0.84% | max response [16] -1.92%

Clc1cccc(Cl)c1Cl
inactive: Potency [1] > 92 µM | Potency [17] | caspase-3 activation [2] -0.0806% | outcome [18] | Potency [4] | Potency [5] | Potency [6] | Potency [7] | Potency [9] | Potency [19] | Potency [20] | Potency [10] | Potency [11] | outcome [12] | max response [13] 1.17% and -4.41% | Potency [14]

ClC(Cl)(Cl)C(Cl)(Cl)Cl
inactive: Potency [1] > 92 µM | Potency [17] | caspase-3 activation [2] -0.424% | outcome [18] | Potency [4] | Potency [5] | Potency [6] | Potency [7] | Potency [8] | Potency [9] | Potency [19] | Potency [20] | Potency [10] | Potency [11] | outcome [12] | max response [13] 8.66% | activation [15] -2.98% | max response [16] 3.22%

CCCBr
inactive: Potency [1] > 92 µM | Potency [17] | caspase-3 activation [2] 0.185% | outcome [18] | outcome [3] | Potency [4] | Potency [6] | Potency [7] | Potency [8] | Potency [9] | Potency [19] | Potency [20] | Potency [10] | Potency [11] | outcome [12] | max response [13] 1.56% | Potency [14] | activation [15] -0.771% | max response [16] -3.65%

CCC(Cl)[N+](=O)[O-] (stereo not given)
inactive: Potency [1] > 92 µM | Potency [17] | caspase-3 activation [2] 1.33% | outcome [3] | Potency [4] | Potency [5] | Potency [6] | Potency [7] | Potency [8] | Potency [19] | Potency [10] | Potency [11] | outcome [12] | Potency [14] | activation [15] -1.08% | max response [16] -3.51%
